# High-throughput results (PubChem BioAssay)
# HIF-2a block = HIF-2a inhibition. 786-0 RCC cells HIF-2a reporter, luciferase luminescence, overnight. inhibition, % at 18.8 µM. 0.72% of 360,000 active. AID 624352;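 active = inhibition of the luminescence signal of 40% or more relative to plate controls, in a single-dose primary screen at 18.75 µM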
# ABHD5 PLIN5 PPI = ABHD5-PLIN5 protein interaction inhibition. Q00G26+Q8WTS1. Split G. princeps luciferase complementation, luminescence, 4 h. inhibition, % at 4 µM. 0.78% of 360,000 active;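 active = inhibition above the mean inhibition across every tested compound plus 3 SD, cut at about 22% in these data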;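 also: 0% = DMSO only wells and the 100% control is not disclosed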
# TRPM1 prom inh = inhibitors of MITF-driven TRPM1 promoter in melanoma cells; SK-MEL-5 TRPM1 promoter luciferase, 24 h; inhibition, % at 12.5 µM; 0.83% of 330,000 active; AID 488899;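 active = mean inhibition across replicates of 60% or more, whatever share of single replicates reaches that level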
# KKLEB cytotox = reduces viability of KKLEB cystic fibrosis airway cells | KKLEB CF airway cells viability, ATPlite luminescence, overnight; active compounds read low; cells stimulated with P. aeruginosa culture filtrate | activity change (cytotoxicity), % at 5 µM | 0.36% of 360,000 active | AID 602141;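 active = corrected activity change at or below -50% at 5 µM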
# Peg3 promoter = Peg3 promoter activity inhibition | 1.7% of 360,000 active | inhibition, % at 20 µM | HeLa PEG-Prom luciferase reporter, luminescence, overnight;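 active = inhibition of at least 50% at 20 µM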
# CF NFkB block = inhibitors of cystic fibrosis induced NF-kB; KKLEB NF-kB-GFP reporter, PAF-induced, GFP fluorescence overnight; inhibition, % at 5 µM; 0.86% of 360,000 active; AID 588850;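 active = at least 50% inhibition at 5 µM, scaled per plate between neutral and stimulator controls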;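 also: PAF is a Pseudomonas aeruginosa culture filtrate used as stimulus; plate controls were PAF-stimulated DMSO wells for no effect and unstimulated DMSO wells for full effect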
# * = called active by the depositor; . = no result shown; ! = repeats disagree. This is a sample that favours compounds with a hit; in the whole collection about 3% have one here.
SMILES,HIF-2a block,ABHD5 PLIN5 PPI,TRPM1 prom inh,KKLEB cytotox,Peg3 promoter,CF NFkB block
O=C(C1CCN(c2ncnc3c2nc2n3CCCCC2)CC1)N1CCN(c2cccc(Cl)c2)CC1,27,14,28,-9,60*,-9
COCOc1ccc(-c2oc3c(C/C=C(\C)CCC=C(C)C)ccc(O)c3c(=O)c2OCOC)c(OCOC)c1,9,-2,.,10,6,-17
C[C@]12C=CC(=O)C=C1CC[C@@H]1C2C(O)C[C@@]2(C)C1CC[C@]2(O)C(=O)COC(=O)CCC(=O)NC(CC(=O)O)C(=O)O (stereo partly specified),23,5,5,44,-13,77*
CN1CCN(C(=O)CCN2C(=O)/C(=C\c3ccc(Cl)cc3)SC2=S)CC1,7,-3,-4,-3,48,13
C(=N\Nc1nncc2ccccc12)/c1ccccn1,-45,-3,48,-29,19,66*
CC(C)(C)c1ccccc1NC(=O)Nc1nc(C(N)c2ccccc2)cs1 (stereo unspecified),5,-1,.,-3,17,-13
O=C(CCCN1C(=O)/C(=C/c2ccccc2)SC1=S)N1CCOCC1,25,9,-16,-1,8,-6
Cc1cccc(C)c1NC(=O)[C@@]1(CC(=O)O)CC(/C=C/c2ccccc2)=NO1,12,0,7,-4,5,10
O=c1[nH]c(Nc2nc3ccccc3o2)nc2c1CCCC2,-70,-5,46,21,58*,-22
O=C1/C(=C\c2cccc([N+](=O)[O-])c2O)SC(=S)N1Cc1ccccc1,-30,-10,20,-6,56*,27
COc1ccc(N(C)S(=O)(=O)c2ccc3c(c2)CCN3C(=O)C2CC2)c(OC)c1,1,4,-2,-1,1,-13
COc1ccc(-c2cc(-c3ccc(OC)cc3)c(C#N)c(SC)n2)cc1,10,-2,4,-26,33,50*
Cc1cc(Cn2nnc3ccccc32)c(O)c(C(C)(C)C)c1,-3,-17,-9,-23,8,13
COc1ccc(CN2C(=O)/C(=C/c3ccncc3)SC2=S)cc1,43*,5,10,-18,67*,45
COc1ccc(C(CCNCc2ccc(F)cc2)c2ccc(F)cc2)cc1 (stereo unspecified),-4,8,31,-19,80*,17
CS(=O)(=O)c1ccc(C(=O)Nc2nc(-c3ccco3)c(-c3ccco3)s2)cc1,-8,22*,8,0,-14,-3
O=C(/C=C/c1ccc([N+](=O)[O-])cc1)/C=C/c1ccco1,-29,63*,55,0,-26,-24
CCN1c2ccccc2NC2C1C(C(C)=O)C(=O)N2c1ccc(Cl)cc1 (stereo unspecified),3,-11,65*,3,8,-10
CCc1ccc(S(=O)(=O)Nc2ccc(-c3ccc4nnc(C)n4n3)cc2)s1,-3,1,-7,3,5,-8
O=C(C1CCCN(Cc2ccc(Br)cc2)C1)N1CCCCC1 (stereo unspecified),-24,0,.,-1,6,-2
O=C(O)CSc1cc(NS(=O)(=O)c2ccc(Cl)cc2)c2ccccc2c1O,17,5,36,-21,30,81*
COC(=O)C1=C(C)N(CC2CC2)C(=NCc2cccc(Cl)c2)N[C@H]1c1ccccc1,-1,13,-8,-21,16,2
COc1cc(/C=C/CNC[C@H]2O[C@@H](n3ccc(=O)[nH]c3=O)[C@H](O)[C@@H]2O)ccc1O,4,2,2,3,4,6
C/C(=N\Nc1ccc(C(=O)c2c(C)cc3ccccn23)cc1[N+](=O)[O-])c1ccc(O)cc1,12,-1,24,-62*,26,69*
N=c1c2c(n(Cc3ccc(F)cc3)c3c1CCC3)CCCC2,12,1,33,10,-1,-7
SMILES,HIF-2a block,ABHD5 PLIN5 PPI,TRPM1 prom inh,KKLEB cytotox,Peg3 promoter,CF NFkB block
COc1ccc(O)c(/C=N/Nc2nc(Nc3ccccc3)nc(-n3nc(C)cc3C)n2)c1,-156,8,-9,6,22,74*
C[C@H](NC(=O)c1ncn2c1c(=O)[nH]c1ccc(Br)cc12)c1ccccc1,9,2,.,-3,100*,2
COC(=O)C1=C(C)N(Cc2ccccc2)C(=NCc2cc(OC)c(OC)c(OC)c2)N[C@H]1c1ccc(Br)cc1,-4,18,55,-30,106*,40
CCCS(=O)(=O)c1nnnn1-c1cccc(OC)c1,-42,43*,70*,-25,102*,90*
CC1CCCCN1C(=S)Nc1ccc(S(=O)(=O)N2CCCCC2)cc1 (stereo unspecified),13,-8,.,-9,5,19
Nc1ncnc2c1ncn2[C@@H]1O[C@H](C(=O)NS(=O)(=O)c2ccccc2[N+](=O)[O-])[C@@H](O)[C@H]1O,13,-2,.,-22,10,-23
O=C(N=Nc1c(O)[nH]c2ccc(Br)cc12)c1cc(-c2cccc3ccccc23)n[nH]1,-37,-6,-2,12,55*,-40
C=CC[C@@H](CC(=O)N(CCO)Cc1ccccc1)C(=O)N[C@H](COC(=O)[C@@H](CC=C)Cc1ccc(F)cc1)c1ccccc1,13,5,-4,-16,28,10
O=C(O)c1cccc(S(=O)(=O)Nc2cccc(S(=O)(=O)N3CCCC3)c2)c1,8,6,8,2,2,0
O=C(CNC(=O)c1ccc(F)cc1)N/N=C/c1cc(Br)ccc1OCc1ccccc1,-34,4,-10,0,-7,8
COC(=O)C1=C(C)N(Cc2ccccc2)C(=NCc2ccccc2)N[C@H]1c1cccc(F)c1,6,20,51,-15,101*,29
Cc1cc(C)cc(CC(=O)N2CCC2(C)C(=O)NS(=O)(=O)c2cccc(F)c2)c1 (stereo unspecified),3,2,.,9,0,13
CN1CCN(C(c2ccc(Cl)cc2)c2cc(Cl)c3cccnc3c2O)CC1 (stereo unspecified),50*,0,43,-42,65*,38
Cc1cc(C(=O)COC(=O)c2ccc[nH]c2=O)c(C)n1-c1ccccc1,44*,1,-26,-11,-13,-2
Cc1ccc(Sc2ncnc3onc(C)c23)c(C)c1,-4,-4,15,-2,0,17
Cc1cc(C(C)(C)C)c(OC(=O)[C@@H]2OC(c3ccccc3)=C[C@H]2c2ccccc2)c(C(C)(C)C)c1,10,-1,0,15,13,-4
COc1cc([N+](=O)[O-])cc(/C=C2/SC(=S)N(Cc3ccccc3)C2=O)c1O,-49,1,7,-11,51*,22
N=c1c2c(n(Cc3ccc(Cl)cc3)c3c1CCC3)CCC2,6,5,64*,-14,26,30
O=C(NC(c1ccc(-c2ccccc2)cc1)c1cnccn1)C1CCN(CCCOc2ccccc2)CC1 (stereo unspecified),-10,-2,.,-20,103*,28
O=C(/C=C/c1ccccc1)c1ccc2c3c(cccc13)CC2,-320,10,-36,-18,60*,-14
